Source: PubChem BioAssay (NCI)
This is part of a sample that, as a whole, favours compounds with a hit. Of some 83,000 tested, about 20% had one in any assay.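 Compound tested at a single concentration for 48 hours in 96-well plates; a percent growth value below 10 was scored as active.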 A number with no mark means an inactive call. Active and inactive are the calls of the source.

Columns and labels:
Assay in all cases: NCI-60 one-dose screen, 48 h (100 = growth as untreated, 0 = no growth, -100 = all killed)
HCT-15 colon = conditions: 10 µM
HT29 colon = conditions: 10 µM
SNB-75 CNS = conditions: 10 µM
SNB-19 CNS = conditions: 10 µM
U251 CNS = conditions: 10 µM
PC-3 prostate = conditions: 10 µM
SK-MEL-5 melanoma = conditions: 10 µM
UACC-62 melanoma = conditions: 10 µM unless noted
LOX IMVI melanoma = conditions: 10 µM
SK-MEL-28 melanoma = conditions: 10 µM

| Structure (SMILES) | growth (HCT-15 colon) | growth (HT29 colon) | growth (SNB-75 CNS) | growth (SNB-19 CNS) | growth (U251 CNS) | growth (PC-3 prostate) | growth (SK-MEL-5 melanoma) | growth (UACC-62 melanoma) | growth (LOX IMVI melanoma) | growth (SK-MEL-28 melanoma) |
| --- | --- | --- | --- | --- | --- | --- | --- | --- | --- | --- |
| CCOC(=O)c1coc(C(=O)OCC)c1C(=O)OCC | 105% | 124% | 92.3% | 112% | 102% | 122% | 108% | 112% | 108% | 117% |
| CCCCCCCCCCC1CO1 (stereo not given) | 104% | 108% | 94% | 103% | 97.8% | 102% | 100% | 112% | 102% | 98.4% |
| O=[N+]([O-])c1ccccc1N=Nc1ccc(O)cc1O | 112% | 112% | 91.5% | 111% | 115% | 97.2% | 106% | 124% | 99.8% | 121% |
| CN1C(=O)CN2CCc3ccccc3C2c2cc(Cl)ccc21 (stereo not given) | 89.7% | 108% | 96.1% | 96.7% | 103% | 94.7% | 91.5% | 78.7% | 94.7% | -89.5% (active) |
| CCOC(=O)C(O)C(O)C(=O)OCC (stereo not given) | 99.1% | 105% | 99% | 103% | 102% | 98% | 97.5% | 102% | 99.8% | 106% |
| CNC(=O)c1ccccc1CC1(O)c2ccccc2Oc2ccccc21 | 44.6% | 7.73% (active) | 58.3% | 93% | 47.8% | 35.3% | 41.9% | 43.6% | 57.9% | 63.8% |
| CC(=O)c1c[nH]c2ccccc12 | 101% | 118% | 88.1% | 105% | 95.7% | 86.1% | 103% | 97.5% | 102% | 103% |
| CC1=CC(C)(C)NC(=S)N1c1ccc(S(=O)(=O)O)c2cccc(S(=O)(=O)O)c12 | 105% | 133% | 90.5% | 109% | 113% | 92.5% | 101% | 97.5% | 107% | 112% |
| Nc1ccc(CC(=O)O)c(N)c1 | 106% | 107% | 93.1% | 97% | 101% | 101% | 99.2% | 93.3% | 101% | 101% |
| Cc1nc2ccccc2c(C(=O)O)c1O | 107% | 103% | 98.3% | 93.1% | 103% | 104% | 102% | 93.2% | 96.4% | 122% |
| CC(=O)OCCC(C)CCC=C(C)C (stereo not given) | 92.5% | 105% | 95.9% | 103% | 102% | 92.3% | 101% | 97.8% | 103% | 113% |
| CCN=c1cc2sc3cc(NCC)c(C)cc3nc-2cc1C | 8.95% (active) | 16.7% | 52% | 4.67% (active) | 10.7% | 3.93% (active) | -56.9% (active) | 61.3% | 2.17% (active) | 60.4% |
| Cc1cc(C(C)(C)C)cc(C)c1Br | 109% | 113% | 94.6% | 106% | 113% | 75.3% | 111% | 108% | 96.1% | 109% |
| N#CSc1cc(S(N)(=O)=O)ccc1N | 108% | 101% | 85.5% | 102% | 101% | 109% | 101% | 104% | 99.9% | 102% |
| CN(C)c1ccc(CNC(C(=O)c2ccccc2)c2ccccc2)cc1 (stereo not given) | 96.9% | 82.6% | 90.4% | 107% | 94.1% | 85.7% | 56.2% | 99.2% | 95.1% | 94.2% |
| O=C(O)COCC(=O)O | 103% | 105% | 81.4% | 108% | 94.7% | 97% | 102% | 111% | 101% | 98.3% |
| CC1(O)CCCCC1O (stereo not given) | 102% | 106% | 96.5% | 97.3% | 104% | 98.4% | 107% | 96.5% | 106% | 113% |
| Cc1cc(Cc2cc(C)c(N)cc2N)c(N)cc1N | 103% | 95.9% | 91.4% | 96.3% | 88.9% | 85.4% | 91.9% | 95.5% | 87.3% | 112% |
| COc1ccc(C)cc1OC | 104% | 108% | 104% | 107% | 97.2% | 105% | 99.7% | 99.5% | 96.1% | 115% |
| c1ccc2c(c1)Sc1ccccc1S2 | 105% | 105% | 89.6% | 100% | 93.4% | 91.4% | 101% | 102% | 98.2% | 110% |
| C=CCNC(=O)c1ccc(OC)cc1 | 108% | 129% | 117% | 92.1% | 101% | 104% | 103% | 99.1% | 111% | 144% |
| O=S(=O)(O)C(Nc1ccccc1)c1ccccc1 (stereo not given) | 105% | 105% | 71.9% | 101% | 101% | 102% | 77.3% | 88.9% | 93.8% | 104% |
| CCCCC/C=N/Nc1nc(C)cc(=O)[nH]1 | 116% | 105% | 99.2% | 108% | 96.6% | 88.7% | 104% | 102% | 94.3% | 102% |
| O=C(O)c1cccc([N+](=O)[O-])c1 | 108% | 111% | 94.3% | 106% | 95.7% | 93.1% | 107% | 101% | 99.2% | 112% |
| O=[N+]([O-])c1ccc(-c2ncc(-c3ccc(Br)cc3)o2)cc1 | 96.5% | 98.3% | 122% | 99.9% | 95.8% | 89.8% | 89.4% | 93.3% | 104% | 114% |
| CCCCCCCO | 95.6% | 132% | 106% | 102% | 97.8% | 105% | 99.2% | 97.7% | 99.8% | 98.3% |
| Cc1ncc(C#N)c(N)n1 | 100% | 112% | 77.8% | 102% | 100% | 90% | 89.9% | 99.7% | 100% | 102% |
| O=c1[nH]cc(Cl)cc1O | 64.4% | 97.3% | 93.1% | 105% | 88.6% | 82.2% | 86.6% | 40.5% | 65.5% | 105% |
| CCn1c(=O)n(C)c2c(=O)n(C)c(=O)n(C)c21 | 106% | 101% | 97.1% | 102% | 99.3% | 97.4% | 103% | 107% | 96.4% | 118% |
| Clc1ccc(-c2n[nH]c3c2Cc2ccccc2-3)cc1Cl | 87.8% | 106% | 84.9% | 93.8% | 97.9% | 92.4% | 95.6% | 91.2% | 97.4% | 114% |
